Assay outcomes deposited in PubChem BioAssay by National Center for Advancing Translational Sciences (NCATS).
PKM2 act = PKM2 (human) enzyme activation; Potency, µM (titrated, usually from 57.5 µM), inactives show top-dose activation, hits mostly activators; 0.34% of 260,000 active; purified PKM2, Kinase-Glo ATP luminescence, activation; response scale: 0% is enzyme alone, no compound; P14618; note: % is set by controls: 0 for no effect and ±100 for the full control effect; nearly all actives have a fitted effect of over 55% in size
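hPK-M2, >95% pure; 0.1 mM ADP / 0.5 mM PEP final; imidazole pH7.2 buffer w/ 7 mM MgCl2, 50 mM KCl; 1 h RT; Kinase-Glo lum. Intermediate enzyme activity for dual inhibitor/activator qHTS.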
ELG1 DNA repair = blocks ELG1-dependent DNA repair in HEK293T cells. HEK293T ELG1-luciferase reporter, luminescence, 16 h; DNA damage induced by 5-fluorouridine. Potency, µM (doses to about 46.1 µM), inactives show at the top dose activity change, negative = inhibition, most hits filed as inhibitors. 2.3% of 330,000 active. AID 504467; note: % is set by controls: 0 for no effect and ±100 for the full control effect; nearly all actives have a fitted effect of over 55% in size
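Luminescence from the luciferase reporter, measured 30 min after ONE-Glo reagent at room temperature, was the read-out. Beforehand, 2,000 cells per well were exposed for 16 hr at 37 °C to 5-fluorouridine together with compound or vehicle.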
Rango release inh = prevents RanGTP from dissociating the Rango-importin beta complex; AID 540253; 0.071% of 340,000 active; O95149+P62826; Potency, µM (titrated, usually from 46.1 µM), for the others: top-dose activity change, negative = inhibition; Biochemical FRET Rango-importin beta, RanGTP-induced dissociation; calls by dose curve; note: % of control where 0% means no effect; nearly all actives have a fitted effect of over 45% in size
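Rango/importin beta premix (0.1/0.25 uM final), PBS + 1 mM DTT + 0.02% Tween-20 + 0.1% BSA; cpd 5 min RT; FRET pre-read; + RanGTP-RCC1 (0.6 uM Ran, 2 mM GTP, 0.2 uM RCC1); 45 min RT; FRET post-read, ex 430, em 486/530 nm.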
Rango complex inh = inhibitors of Rango-importin beta complex formation; Rango CFP/YFP FRET sensor + importin beta, 45 min; Potency, µM (titrated, usually from 92.2 µM), inactives show at the top dose inhibition of complex formation; 0.031% of 340,000 active; AID 540263; calls by dose curve;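 note: 0% = DMSO wells and 100% = buffer wells lacking importin beta; nearly all actives have a fitted effect of over 15% in size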
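FRET biosensor (snurportin 1 IBB flanked by EYFP and cerulean), 50 nM, with compound 5 min, then 0.125 microM importin beta in PBS, 1 mM DTT, 0.02% Tween-20, 0.1% BSA. CFP/YFP ratio read after 45 min at room temperature; pre-read flags interference.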
Tb PFK inh = blocks T. brucei phosphofructokinase | O15648 | T. brucei PFK, ADP-Glo luminescence | Potency, µM (titrated, usually from 57.5 µM), inactives show top-dose activity, negative = inhibition, most hits filed as inhibitors | 0.17% of 330,000 active;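 note: 0% = uninhibited 1x PFK enzyme wells and -100% = no-enzyme wells; nearly all actives have a fitted effect of over 60% in size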
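Compounds were pin-transferred as a titration series up to 57 uM into substrate buffer (0.5 mM F6P, 0.1 mM ATP, pH 8.0), then 1.25 nM PFK was added and reactions ran 45 min before ADP-Glo detection.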
PGK inhibitor = T. brucei PGK inhibition | PGK/GAPDH coupled, Kinase-Glo luminescence, 60 min | Potency, µM (series often up to 57.5 µM), inactives show at the top dose activity change, negative = inhibition, hits mostly inhibitors | P07378 | AID 602233 | 0.043% of 380,000 active; note: % is set by controls: 0 for no effect and ±100 for the full control effect; nearly all actives have a fitted effect of over 60% in size
Target sequence (P07378 whole entry, looked up): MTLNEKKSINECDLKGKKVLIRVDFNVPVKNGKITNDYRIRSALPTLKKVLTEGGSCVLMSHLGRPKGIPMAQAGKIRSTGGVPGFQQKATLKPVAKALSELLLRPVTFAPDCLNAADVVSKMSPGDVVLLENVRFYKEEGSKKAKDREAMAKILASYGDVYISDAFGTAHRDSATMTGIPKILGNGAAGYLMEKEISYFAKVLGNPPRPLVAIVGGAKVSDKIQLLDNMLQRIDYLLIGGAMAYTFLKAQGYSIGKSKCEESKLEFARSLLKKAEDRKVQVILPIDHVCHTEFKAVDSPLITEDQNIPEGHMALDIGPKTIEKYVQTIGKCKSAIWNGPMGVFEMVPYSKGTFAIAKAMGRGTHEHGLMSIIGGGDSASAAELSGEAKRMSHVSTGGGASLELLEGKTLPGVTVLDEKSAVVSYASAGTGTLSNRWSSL
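Luminescent ATP detection (Kinase-Glo Plus) follows a 60-minute room-temperature incubation, with wells lacking PGK as controls. Buffer: 100 mM TEA (pH 7.6), 5 mM MgCl2, 0.01% Tween-20. Coupling enzyme GAPDH (100 nM final) supplies unstable 1,3-BPG in-well.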
* marks the source's active call; other numbers are inactive results; i = inactive; u = inconclusive; x = no result given. Sampled rows, rich in hits. Any-hit rate of the full collection: about 2.4%. Unless noted, calls come from the whole dose curve; as a rule, active = well fitted curve in the direction sought with a large enough effect; inconclusive = small, poorly fitted or top-dose-only effect, or another doubt; inactive = no such curve, though single readings can be large; an effect the other way counts as inactive or inconclusive. Potency is the fitted concentration of half-maximal effect.

SMILES	PKM2 act	ELG1 DNA repair	Rango release inh	Rango complex inh	Tb PFK inh	PGK inhibitor
CC(=O)N1c2ccc(S(=O)(=O)NCCC(=O)NC3CCCC(C)C3C)cc2CC1C (stereo not given)	x	9.2µM*	-6%	-6%	-10%	i
CCOc1ccc(-n2cc(-c3ccccc3)c3c(N4CCOCC4)ncnc32)cc1	-1%	9.2µM*	-10%	-3%	6%	-1%
O=[N+]([O-])c1ccc2nc(-[n+]3c(-c4ccccc4)cc(-c4ccccc4)cc3-c3ccccc3)[nH]c2c1	-3%	23µM*	-7%	u	-3%	-7%
COC(=O)C1=C(CN2CCN(C)CC2)NC(=O)NC1c1cc(C)ccc1C (stereo not given)	-6%	7%	-4%	0%	6%	-2%
CC(C)(C)c1ccc(OCCC(=O)Nc2ccc(N3CCOCC3)cc2N2CCOCC2)cc1	x	21µM*	0%	6%	-3%	-5%
COc1ccccc1C(=O)NC(=O)COC(=O)Cc1ccccc1[N+](=O)[O-]	x	8%	-1%	-1%	-1%	-4%
CCOc1ccc(S(=O)(=O)N(C)c2ccc(OCC(=O)NCC3CCCCC3)cc2)cc1	x	26µM*	-2%	0%	-7%	2%
O=C(NCC1CCCO1)c1cc2ccccc2oc1=O (stereo not given)	-1%	u	-14%	-1%	-2%	-8%
CCOC(=O)c1c(NC(=O)c2cccs2)sc2c1CC(C)(C)OC2	4%	9.2µM*	3%	-2%	2%	-13%
CCC(=O)NC(c1ccccc1OC)c1ccc2cccnc2c1O (stereo not given)	3%	4.1µM*	14%	0%	-3%	x
COc1ccc(OC)c(-n2c3c(cc(-c4nc(-c5ccc(Cl)cc5)cs4)c2=O)C(=O)CC(C)(C)C3)c1	x	x	x	x	x	3%
CCCCc1nc(NCC2CCCO2)c(C#N)c2c1COC(C)(C)C2 (stereo not given)	-18%	7.3µM*	-6%	-3%	-5%	-8%
Cn1c(SCC(=O)Nc2ccc3nc(SCC(=O)N4CCCC4)sc3c2)nnc1-c1ccc(N)cc1	-3%	8.2µM*	1%	0%	u	-17%
Cc1cc(NC(=O)CCC(=O)N(CC(=O)NCC2CCCO2)c2cccc(F)c2)no1 (stereo not given)	-6%	-5%	-5%	0%	0%	-2%
COc1cc(-c2cc(C(=O)Nc3ccc(O)cc3)c3ccccc3n2)cc(OC)c1OC	-2%	5.8µM*	0%	-1%	-1%	-7%
O=[N+]([O-])c1cccc(/C=N/Nc2nc(N3CCOCC3)nc(N3CCOCC3)n2)c1	-4%	u	9%	0%	0%	-12%
O=C(Nc1cc(S(=O)(=O)N2CCCCC2)ccc1O)c1ccccc1NS(=O)(=O)c1ccc(F)cc1	6%	-6%	1%	0%	-3%	0%
Cn1c(N)c(C(=O)COC(=O)c2ccc(C(F)(F)F)cc2)c(=O)n(C)c1=O	x	-1%	-7%	3%	0%	6%
O=C(Nc1nc(-c2ccc(S(=O)(=O)N3CCOCC3)cc2)cs1)c1ccccc1	-1%	13µM*	4%	u	-4%	-1%
COC(=O)c1ccccc1NC1=C/C(=N\S(=O)(=O)c2cccs2)c2ccccc2C1=O	11%	5.2µM*	-10%	-4%	2%	-4%
CC(C)c1nc2oc3c(NCc4cccnc4)ncnc3c2c2c1CCC2	6%	8.2µM*	-14%	3%	-6%	1%
Cn1c(N)c(C(=O)COC(=O)c2ccc(-c3ccccc3)cc2)c(=O)n(C)c1=O	x	23µM*	5%	0%	-4%	-9%
Cc1ccsc1CN(C)CC(=O)NCC(=O)Nc1ccc(F)c(F)c1F	x	4%	-8%	7%	3%	-3%
CCc1cccc(NC(=S)N(CCOC)C(C)c2ccco2)c1 (stereo not given)	12%	-2%	8%	4%	0%	-18%
O=c1c2c(C(F)(F)F)cc(C(F)(F)F)nc2[nH]n1-c1ccccc1	-14%	26µM*	-2%	0%	-6%	i
SMILES	PKM2 act	ELG1 DNA repair	Rango release inh	Rango complex inh	Tb PFK inh	PGK inhibitor
O=C1CC(Sc2nnnn2-c2ccccc2)C(=O)N1c1cccc(Cl)c1 (stereo not given)	9%	3%	50%	0%	-16%	1%
C=CCNc1nc(C(F)(F)F)nc2c1nnn2Cc1ccccc1Cl	1%	17%	4%	5%	0%	-5%
COc1ccc(-c2cc(=O)oc3c(C)c(OC(C)C(C)=O)ccc23)cc1 (stereo not given)	x	-18%	-9%	1%	0%	0%
O=C(CCC1CCCC1)Nc1ccc(C(=O)NCc2cccnc2)cc1	-5%	16µM*	5%	-2%	-4%	-4%
COc1ccc(OC)c(CN2CCN(C(=O)c3cc(S(=O)(=O)Nc4ccccc4OC)ccc3C)CC2)c1	-2%	23µM*	1%	1%	-1%	-6%
Cc1ccccc1Cn1c(CN2CCC(C(=O)NCc3cccnc3)CC2)cc2ccccc21	x	x	x	x	x	-5%
O=C1C(Nc2ccccc2)=C/C(=N/S(=O)(=O)c2cccs2)c2ccccc21	-18%	6.5µM*	-10%	2%	-10%	-25%
Cc1nn(C(=O)c2ccccc2F)c(C)c1S(=O)(=O)N1CCOCC1	x	x	x	x	x	-4%
Cc1ccc(-c2cc(C(F)(F)F)n3ncc(-c4ccc(Cl)cc4)c3n2)cc1	x	x	x	x	x	-6%
CN1CCN(c2ccccc2NC(=O)c2ccc(-c3ccc(Br)cc3)o2)CC1	-1%	u	-10%	1%	4%	-2%
CC(=O)Oc1ccc(N(C(C)=O)S(=O)(=O)c2ccc3ccccc3c2)cc1	x	21µM*	-11%	0%	-8%	-4%
COc1cnc(-c2ccccn2)nc1Sc1ccc(C)cc1	4%	23µM*	-6%	3%	0%	-1%
COc1ccc(N2CCN(C3CCCN(Cc4cccc(OC)c4)C3)CC2)cc1 (stereo not given)	-2%	-16%	-23%	1%	1%	5%
COc1ccc(S(=O)(=O)Cc2ccc(C(=O)N3CCN(Cc4ccccc4)CC3)o2)cc1	1%	-17%	21%	1%	0%	-10%
O=C(c1ccco1)N1CCC(c2nc3c(nnn3Cc3c(Cl)cccc3Cl)c(=O)[nH]2)CC1	5%	u	9%	-3%	-23%	-6%
CCOC(=O)C1=C(c2ccccc2)c2ccccc2N(S(=O)(=O)C(F)(F)F)C1C(=O)OCC (stereo not given)	x	16µM*	-3%	-2%	-3%	i
Cc1ccc(C(=O)NCCSc2ccc(Cl)cc2)cc1S(=O)(=O)Nc1ccccc1	-9%	21µM*	-4%	-2%	-2%	-2%
CC(=O)c1cccc(S(=O)(=O)NCC(c2ccco2)N2CCCCC2)c1 (stereo not given)	4%	0.58µM*	-17%	-3%	3%	-3%
N#CC1=C(N)Oc2c(oc(CO)cc2=O)C1c1ccccc1[N+](=O)[O-] (stereo not given)	3%	-14%	-20%	u	-1%	-1%
CC1=C(C(=O)OCc2ccc3c(c2)OCO3)C(c2cccc([N+](=O)[O-])c2)NC(=O)N1 (stereo not given)	x	7.3µM*	0%	-2%	2%	-7%
